# Compound activity deposited in PubChem by Sanford-Burnham Center for Chemical Genomics.
# Most compounds without a hit are left out; they make up all but 3% or so of the library.
# SENP7 block = SENP7 protease inhibitors, primary screen, biochemical, luminescence, uHTS; AID 434973, 2010; inhibition, % at 5 µM; recombinant SENP7, Z-RLRGG-aminoluciferin luminescence, 40 min; Sentrin-specific protease 7 (Homo sapiens), Q9BQF6; hit rate 1.5% among 330,000;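 active means inhibition above about 50% at the single test dose, limit read from the data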;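 further: plate controls were DMSO with enzyme for no effect and no enzyme buffer wells for full effect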
# C8 TRAIL sens = viability loss with TRAIL in NB7+C8 cells, primary screen, TRAIL sensitizer project, cell-based, ATPlite luminescence. inhibition (viability loss, TRAIL sensitization), % at 10 µM. hit rate 1% among 360,000;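 active means compounds causing at least 50% loss of cell viability in the single-dose screen, relative to plate controls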
# SENP8 block-1 = human SENP8 protease inhibitors, primary screen, biochemical, fluorescence, Nedd8 protein substrate, uHTS | Sentrin-specific protease 8 (Homo sapiens), Q96LD8 | recombinant SENP8 | inhibition, % at 20 µM | hit rate 0.64% among 360,000 | AID 602440, 2012; in the data active means inhibition mostly above about 40%, no sharp cut-off; inactive means mostly below about 27%
# SENP8 block-2 = SENP8 protease inhibitors, primary screen, biochemical, luminescence. Sentrin-specific protease 8 (Homo sapiens), Q96LD8. purified SENP8, Z-RLRGG-aminoluciferin cleavage. inhibition, % at 10 µM. hit rate 1.2% among 330,000; in the data active means inhibition above about 50%
# SENP6 inh = SENP6 protease inhibitors, primary screen, biochemical, luminescence, uHTS | Sentrin-specific protease 6 (Homo sapiens), Q9GZR1 | Recombinant SENP6 catalytic domain, aminoluciferin luminescence | hit rate 1.8% among 330,000 | inhibition, % at 10 µM;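 active means inhibition above about 50% at the single tested dose, limit read from the data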;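 further: plate controls were DMSO wells with enzyme for no effect and DMSO wells lacking enzyme for full effect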
# Target sequence (Q9GZR1 628-1112 limits assumed): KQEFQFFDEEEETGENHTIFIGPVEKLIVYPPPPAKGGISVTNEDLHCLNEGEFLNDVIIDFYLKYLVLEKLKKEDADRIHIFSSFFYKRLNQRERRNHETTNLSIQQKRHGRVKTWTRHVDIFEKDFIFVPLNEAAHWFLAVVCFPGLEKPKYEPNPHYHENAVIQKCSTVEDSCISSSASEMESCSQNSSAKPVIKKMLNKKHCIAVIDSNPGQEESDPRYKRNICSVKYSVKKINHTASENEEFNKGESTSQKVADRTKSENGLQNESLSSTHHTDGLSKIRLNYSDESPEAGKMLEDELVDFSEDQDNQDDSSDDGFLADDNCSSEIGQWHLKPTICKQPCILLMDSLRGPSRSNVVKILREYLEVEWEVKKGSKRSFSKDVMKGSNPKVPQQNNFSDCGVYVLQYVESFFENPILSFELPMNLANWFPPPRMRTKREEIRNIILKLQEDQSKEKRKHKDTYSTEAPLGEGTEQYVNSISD
# PPC-1+TRAIL kill = compounds killing PPC-1 cancer cells with TRAIL present, primary screen, TRAIL potentiator project, ATPLite luminescence, uHTS | PPC-1 cells + TRAIL, ATPLite viability luminescence | cell killing (% activity), % at 4 µM or 5 µM | hit rate 0.41% among 220,000 | AID 1443, 2008;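 active means cell killing above 50% in the first pass at 4 µM, then a duplicate retest at 5 µM averaging 50% or more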;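 further: plate controls were cells with TRAIL plus DMSO for no effect and medium-only wells lacking cells for full effect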
# PPC1 cytotox = cytotoxicity in PPC-1 cells, confirmation, cytotoxicity control for TRAIL apoptosis potentiator project, cell-based, ATP content luminescence | shares compounds with PPC-1+TRAIL kill | PPC-1 viability, ATPlite luminescence, overnight | cytotoxicity, % at 5 µM | hit rate 50% among 1,200;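 active means reconfirmed compounds whose average cytotoxicity reaches 50% or more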;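 further: 0% = DMSO-treated cells and 100% = wells holding medium but no cells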
# SENP8 confirm = SENP8 protease inhibitors, retest, confirmation, biochemical, luminescence, single concentration; shares compounds with SENP7 block; Recombinant SENP8, Z-RLRGG-aminoluciferin luminescence, 60 min; inhibition, % at 12.5 µM; hit rate 40% among 6,200; AID 488912, 2010;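 active means mean inhibition across replicates above about 50%, limit read from the data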
# SENP6 confirm = SENP6 protease inhibitors, confirmation, biochemical, luminescence, single concentration. AID 488915, 2010. inhibition, % at 12.5 µM. recombinant SENP6, Z-RLRGG-aminoluciferin luminescence. hit rate 58% among 6,200. shares compounds with SENP7 block
# SENP7 conf = SENP7 protease inhibitors, retest, confirmation, biochemical, luminescence, single concentration. recombinant SENP7, Z-RLRGG-aminoluciferin luminescence, 40 min. shares compounds with SENP7 block. inhibition, % at 12.5 µM. hit rate 69% among 6,200
# Casp3 SENP sel = caspase-3 protease inhibitors, confirmation, selectivity assay for SENP inhibitor project, biochemical, single concentration; shares compounds with SENP7 block; purified caspase-3, Z-DEVD-aminoluciferin luminescence, 60 min; inhibition, % at 12.5 µM; hit rate 60% among 6,200; AID 488918, 2010;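 active means mean inhibition above about 50%, limit read from the data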;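 further: plate controls were enzyme with DMSO for no effect and wells without caspase-3 for full effect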
# Luc interf = counter-screen for SENP inhibitors: luminescence interference; shares compounds with SENP7 block; Pre-incubated SENP8/Z-RLRGG-aminoluciferin, luciferase luminescence interference; inhibition, % at 12.5 µM; hit rate 39% among 6,200;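 active means mean inhibition above about 50% when retested at one dose, limit read from the data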;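 further: plate controls were DMSO wells with completed reaction for no effect and substrate without enzyme for full effect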
# * hit, by the source's call; · = not tested or not shown.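 How the source made its calls, unless noted: active means mean inhibition above about 50% in the one-dose retest (limit read from the data); inactive means the rest.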
SMILES,SENP7 block,C8 TRAIL sens,SENP8 block-1,SENP8 block-2,SENP6 inh,PPC-1+TRAIL kill,PPC1 cytotox,SENP8 confirm,SENP6 confirm,SENP7 conf,Casp3 SENP sel,Luc interf
CC(C)(C)c1ccc(NC(=O)C2=CN3CCS(=O)(=O)N=C3C=C2)cc1,1,-21,-13,-3,-12,·,·,·,·,·,·,·
COc1ccc(C(=O)/C=C/Nc2cccc(O)c2)cc1,85*,62*,-159,88*,93*,82*,83*,96*,97*,102*,91*,91*
CCc1ccc(/C=N/NC(=O)c2ccccn2)cc1,83*,82*,-3,79*,83*,72*,71*,87*,87*,98*,94*,86*
O=C(Nc1ccc2c(c1)OCCO2)c1ccc(Br)o1,74*,61*,20,55*,77*,52*,51*,77*,70*,91*,85*,74*
Cc1ccc(N/C=C/C(=O)c2cccs2)cc1,93*,88*,-163,94*,93*,86*,85*,79*,97*,101*,95*,70*
Cc1ccsc1/C=N/N=C1\C(=O)Nc2ccccc21,-8,-8,19,-11,-9,16,·,·,·,·,·,·
c1ccc(-c2noc(-c3ccc4c(c3)OCO4)n2)nc1,-1,85*,-26,98*,98*,87*,88*,-26,97*,103*,98*,5
O=c1c2cc(F)ccc2sn1-c1ccc(F)cc1,44,-8,7,88*,93*,·,·,92*,93*,100*,92*,86*
O=C(c1ccccc1)n1c(=S)nc2ccccn21,90*,84*,2,70*,78*,72*,74*,2,74*,93*,57*,15
CC(=O)Nc1ccc(NC(=O)C(C)Sc2nnc(C3CC3)n2-c2ccccc2)cc1 (stereo unspecified),6,-4,5,-8,-3,·,·,·,·,·,·,·
COc1cc(/C=N/NC(=O)CSc2cc(C)c(Br)cc2C)ccc1O,5,8,3,9,-5,19,·,·,·,·,·,·
CCc1ccn2cc(-c3ccc4c(c3)OCO4)nc2c1,97*,92*,-412,94*,96*,92*,91*,97*,98*,102*,96*,96*
Cc1ccc(C2CC(=O)N3CN(Cc4ccco4)CSC3=C2C#N)cc1 (stereo unspecified),6,-11,0,-2,12,7,·,·,·,·,·,·
COc1ccccc1C(=O)NNC(=O)C1CC=CCC1 (stereo unspecified),-10,-6,0,1,-2,·,·,·,·,·,·,·
O=C(Nc1ccc2c(c1)OCCO2)c1cc2ccccc2o1,78*,79*,0,61*,81*,57*,56*,2,84*,97*,80*,79*
Cc1ccc(S(=O)(=O)N2CCCCC2)cc1NC(=O)CSc1nc(N)cc(=O)[nH]1,-2,1,2,5,11,·,·,·,·,·,·,·
NC(=S)NN=C1Cc2cccc3cccc1c23,·,7,-17,·,·,·,·,·,·,·,·,·
CCOc1ccc(OCc2cccc(C(=O)O)c2)cc1,100*,84*,16,96*,99*,59*,58*,10,100*,103*,99*,98*
CCn1c2ccccc2c2cc(NC(=O)C(C)OC(=O)c3ccc(NC(=O)CC#N)cc3)ccc21 (stereo unspecified),-10,40,-21,-18,-11,·,·,·,·,·,·,·
Cc1nc2cc(NC(=O)Nc3ccccc3Cl)ccc2n1C,97*,73*,6,93*,88*,71*,72*,86*,92*,99*,94*,91*
O=C(O)CCCCCNS(=O)(=O)c1ccc(Cl)cc1,-5,-3,12,8,11,9,·,·,·,·,·,·
Cc1ccc(C(=O)Nc2cccc(C(=O)O)c2)cc1S(=O)(=O)N1CCOCC1,-4,2,8,57*,61*,4,·,73*,68*,89*,50*,28
COc1ccc(CN2C(=O)C(CC(=O)NCc3cccs3)CC(C(=O)N3CCOCC3)=C2C)cc1 (stereo unspecified),·,-4,9,·,·,·,·,·,·,·,·,·
O=C(/C=C/Nc1ccc(Br)cc1F)c1ccco1,98*,91*,-410,96*,95*,89*,89*,-2,93*,100*,86*,28
O=C(/C=C\Nc1ccc2c(c1)OCO2)c1ccc2c(c1)OCO2,86*,83*,-51,30,-7,85*,84*,10,15,-2,10,-1
SMILES,SENP7 block,C8 TRAIL sens,SENP8 block-1,SENP8 block-2,SENP6 inh,PPC-1+TRAIL kill,PPC1 cytotox,SENP8 confirm,SENP6 confirm,SENP7 conf,Casp3 SENP sel,Luc interf
COc1ccc(S(=O)(=O)N(C)CC(=O)N2CCC(C(N)=O)CC2)cc1,-7,-10,24,-5,-11,6,12,·,·,·,·,·
C[C@H](CO)N1C[C@H](C)[C@@H](CN(C)CC2CC2)Oc2c(NC(=O)Cc3ccccc3)cccc2C1=O,-9,8,10,-4,0,·,·,·,·,·,·,·
CC1(C)Cc2nc3sc(C(=O)NCCO)c(N)c3cc2CO1,3,-4,-82,-4,-10,8,8,·,·,·,·,·
COc1ccc(/C=C/C(=O)c2ccccc2)c(OC)c1,-5,17,-53,-17,3,22,·,·,·,·,·,·
Cc1ccc(-c2nc3sc4c(c3c(=O)n2N)CC(C)(C)OC4)cc1,4,9,-24,3,5,10,·,·,·,·,·,·
CCc1ccc(C2=NN(C(=O)CCC(=O)O)C(c3cccs3)C2)cc1 (stereo unspecified),12,15,-13,-18,-21,·,·,·,·,·,·,·
